This is an account of results in PubChem BioAssay.

The nature of experiment [1]: optical density shifts of acrAB sulA E. coli – strain DRC41, OD650, 48 h, E. coli filamentation inducer project, primary screen (AID 1152).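 Also: E. coli MC1000 strain DRC41 lacking acrAB efflux pump and sulA.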 Particulars: higher = more signal, called active from +8 up or from −8 down.
The nature of experiment [2]: probe aLefty1 binding on compound microarray – biochemical, small-molecule microarray, 635/667 nm fluorescence, primary screen (AID 1153).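 Also: score merges spot fluorescence with signal-to-noise ratio from the scanned slide images.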 The note with it: higher = more signal.
A short description of experiment [3]: plasmodial surface anion channel blockers, osmotic lysis – cell-based, P. falciparum Indochina, OD700, 1 h, primary screen (AID 1154). Particulars: P. falciparum Indochina infected RBC osmotic lysis, higher = more signal, called active from +8 up or from −8 down.
A short description of experiment [4]: plasmodial surface anion channel blockers, osmotic lysis – cell-based, P. falciparum Indochina, OD700, 2 h, primary screen (AID 1155).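 Also: lysis reports solute entry through the parasite surface anion channel PSAC.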 The note with it: P. falciparum Indochina infected erythrocytes, higher = more signal, called active from +8 up or from −8 down.
Experiment [5] can be described thus: changes in parasitized red cell lysis, either direction – P. falciparum Indochina, OD700, 3 h, PSAC antagonist project, primary screen (AID 1156). The note with it: P. falciparum-infected erythrocytes, osmotic lysis, higher = more signal, called active from +8 up or from −8 down.
A short description of experiment [6]: plasmodial surface anion channel blockers, osmotic lysis – cell-based, P. falciparum Indochina, OD700, 18 h, primary screen (AID 1157). The note with it: P. falciparum Indochina infected erythrocytes, osmotic lysis OD700, 18 h; higher = more signal, called active from +8 up or from −8 down.
The nature of experiment [7]: S6 kinase pathway phospho-S6 level changes – cell-based, A549, cytoblot, luminescence, serum-stimulated, primary screen (AID 1158).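 Also: serum-stimulated A549 lung adenocarcinoma cells; signal is phosphorylated S6 detected by cytoblot immunostaining with HRP secondary.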 Particulars: 5 h, higher = more signal.
Experiment [8] addresses NADPH oxidase 2 (Homo sapiens) (UniProt P04839). Put plainly: compounds shifting NOX2 Amplex Red fluorescence – cell-based, HEK293-NOX2, PMA-stimulated, NOX inhibitor project, primary screen (AID 1159). Also: test concentration not given here. Particulars: 45 min, higher = more signal, called active from +8 up or from −8 down.
Experiment [9] concerns the target NADPH oxidase 4 (Homo sapiens) (UniProt Q9NPH5). Put plainly: compounds shifting NOX4 Amplex Red fluorescence – cell-based, HEK293-NOX4, tetracycline-induced, NOX inhibitor project, primary screen (AID 1160). Particulars: HEK293-NOX4, Amplex Red H2O2 fluorescence, 45 min; higher = more signal, called active from +8 up or from −8 down.
The target in experiment [10] is NADPH oxidase 5 (Homo sapiens) (UniProt Q96PH1). Put plainly: compounds shifting NOX5 Amplex Red fluorescence – cell-based, HEK293-NOX5, NOX inhibitor project, primary screen (AID 1161). Particulars: HEK293-NOX5, ionomycin, 45 min, higher = more signal.
Chain of NADPH oxidase 5 (Homo sapiens) (Q96PH1 whole entry, looked up): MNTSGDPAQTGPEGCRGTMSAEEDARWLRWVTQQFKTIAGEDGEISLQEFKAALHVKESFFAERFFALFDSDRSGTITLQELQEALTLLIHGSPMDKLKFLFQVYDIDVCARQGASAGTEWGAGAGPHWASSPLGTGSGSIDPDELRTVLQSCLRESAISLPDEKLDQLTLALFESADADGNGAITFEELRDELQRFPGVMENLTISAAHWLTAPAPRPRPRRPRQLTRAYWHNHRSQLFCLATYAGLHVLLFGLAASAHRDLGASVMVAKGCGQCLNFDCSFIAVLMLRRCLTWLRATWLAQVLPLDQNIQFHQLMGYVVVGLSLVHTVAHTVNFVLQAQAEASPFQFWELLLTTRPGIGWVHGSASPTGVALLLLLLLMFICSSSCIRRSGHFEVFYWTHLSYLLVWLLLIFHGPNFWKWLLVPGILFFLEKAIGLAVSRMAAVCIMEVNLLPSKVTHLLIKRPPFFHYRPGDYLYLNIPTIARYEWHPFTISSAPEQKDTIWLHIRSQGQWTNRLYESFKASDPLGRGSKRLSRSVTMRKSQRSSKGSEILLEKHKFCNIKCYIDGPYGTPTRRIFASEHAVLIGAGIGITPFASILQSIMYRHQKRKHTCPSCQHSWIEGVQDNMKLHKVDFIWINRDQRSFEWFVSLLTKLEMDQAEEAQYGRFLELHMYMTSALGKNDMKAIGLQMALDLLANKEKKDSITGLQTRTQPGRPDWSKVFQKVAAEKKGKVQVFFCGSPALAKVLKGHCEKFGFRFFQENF

SMILES strings stand for the structures. Activity calls are given as the source filed them.

Chain of NADPH oxidase 4 (Homo sapiens) (Q9NPH5 whole entry, looked up): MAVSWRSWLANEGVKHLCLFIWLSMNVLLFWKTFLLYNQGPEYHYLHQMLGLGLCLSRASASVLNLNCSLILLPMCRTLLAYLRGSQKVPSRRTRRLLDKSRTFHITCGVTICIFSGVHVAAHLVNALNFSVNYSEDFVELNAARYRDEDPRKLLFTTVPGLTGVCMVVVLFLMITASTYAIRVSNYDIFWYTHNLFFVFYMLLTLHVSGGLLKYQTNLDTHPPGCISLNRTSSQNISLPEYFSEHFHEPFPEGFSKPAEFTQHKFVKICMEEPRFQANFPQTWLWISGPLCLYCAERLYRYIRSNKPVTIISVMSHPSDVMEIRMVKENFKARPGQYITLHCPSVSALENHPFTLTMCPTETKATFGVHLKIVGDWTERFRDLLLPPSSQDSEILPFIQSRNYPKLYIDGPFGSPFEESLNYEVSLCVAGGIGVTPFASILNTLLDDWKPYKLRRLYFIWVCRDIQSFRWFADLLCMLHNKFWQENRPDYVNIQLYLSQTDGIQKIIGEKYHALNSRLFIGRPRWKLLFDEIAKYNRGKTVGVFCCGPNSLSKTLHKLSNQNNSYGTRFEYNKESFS
Chain of NADPH oxidase 2 (Homo sapiens) (P04839 whole entry, looked up): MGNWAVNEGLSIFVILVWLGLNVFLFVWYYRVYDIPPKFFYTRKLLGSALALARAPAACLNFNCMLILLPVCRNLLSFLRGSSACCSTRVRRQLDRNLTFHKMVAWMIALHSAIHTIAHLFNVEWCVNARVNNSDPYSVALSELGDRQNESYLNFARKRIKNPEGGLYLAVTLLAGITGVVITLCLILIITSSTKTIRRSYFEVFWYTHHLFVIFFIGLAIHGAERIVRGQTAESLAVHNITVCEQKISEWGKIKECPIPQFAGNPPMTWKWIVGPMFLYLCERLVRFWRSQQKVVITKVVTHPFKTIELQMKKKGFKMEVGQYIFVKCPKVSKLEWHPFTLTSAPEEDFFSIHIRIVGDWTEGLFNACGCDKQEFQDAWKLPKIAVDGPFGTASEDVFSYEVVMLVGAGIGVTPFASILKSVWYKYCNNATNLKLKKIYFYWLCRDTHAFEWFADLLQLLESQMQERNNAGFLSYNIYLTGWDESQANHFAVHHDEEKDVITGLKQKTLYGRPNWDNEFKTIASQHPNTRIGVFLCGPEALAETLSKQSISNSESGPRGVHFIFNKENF

For `COCCCNC(=O)[C@@]1(CCC(=O)OC(C)(C)C)N=C(c2ccc(OCCCO)cc2)O[C@H]1c1ccccc1`, the z-score in experiment [1] was 1.41 (inactive); in experiment [3] it was 12.9 (active); in experiment [4], 1.15 (inactive); in experiment [5], 0.384 (inactive); in experiment [6] it was 0.566 (inactive); in experiment [7] it was -0.422. The z-score was -0.865 (inactive) in [8], 0.388 (inactive) in [9] and 0.188 in [10]. For the same compound, the composite z-score in experiment [2] turned out to be 0.0949.
For the compound `COCCCNC(=O)[C@@]1(Cc2ccccc2I)c2ccccc2C(=O)N(Cc2ccccc2OC)[C@H]1c1ccc(CO)cc1`, the z-score was 0.567 (inactive) in experiment [1]; 10.1 (active) in experiment [3]; 1.27 (inactive) in experiment [4]; 1.73 (inactive) in experiment [5]; 0.576 (inactive) in experiment [6]; -0.0483 in experiment [7]. The z-score in experiment [8] was -1.68 (inactive); in experiment [9] it was 0.642 (inactive); in experiment [10], -1.19. In addition, the composite z-score in [2] was -0.164.
Regarding `O=C1NC(=O)C2C1C=CC(C(O)C(O)CO)N2Nc1ccccn1` (stereo not given), the z-score in [1] was -0.0393 (inactive); in experiment [3], 0.0087 (inactive); in [4], 0.0339 (inactive); in experiment [5], -0.489 (inactive); in experiment [6], -0.145 (inactive); in experiment [7], 1.14. The z-score was -0.193 (inactive) in [8], -0.921 (inactive) in experiment [9] and -0.339 in experiment [10]. This compound returned a composite z-score in [2] of 0.586.
As to `C=CCC(OC(C)=O)[C@@H]1[C@@H](N(Cc2ccc(-c3ccccc3)cc2)C(=O)Cc2ccc(OC)cc2)c2cc(OCCCO)ccc2N1C(=O)Cc1ccc(OC)cc1` (stereo not given in full), the z-score is -0.92 (inactive) in experiment [1]; 3.76 (inactive) in experiment [3]; -0.313 (inactive) in experiment [4]; 0.167 (inactive) in experiment [5]; 0.141 (inactive) in experiment [6]; 0.518 in experiment [7]. The z-score in experiment [8] is -3.55 (inactive); in experiment [9] it was 0.194 (inactive); in [10], -0.0291. This compound had a composite z-score in experiment [2] of 0.299.
As for `C=C(C(=O)CC[C@@H](OC(=O)c1ccccc1-c1ccccc1C(=O)O)c1ccc(CO)o1)C(C)C`, the z-score is -0.796 (inactive) in experiment [1]; 0.897 (inactive) in [3]; 0.192 (inactive) in experiment [4]; 0.365 (inactive) in [5]; 0.0861 (inactive) in experiment [6]; -0.535 in experiment [7]. The z-score is 1 (inactive) in experiment [8], -0.593 (inactive) in [9] and -0.213 in experiment [10]. In [2], this compound displayed a composite z-score of 0.0945.
In the case of `[N-]=[N+]=NCc1ccccc1[C@H]1OC(c2ccc(OCCCO)cc2)=N[C@@]1(Cc1ccccc1N=[N+]=[N-])C(=O)N1CCOCC1`, the z-score was -0.476 (inactive) in experiment [1]; 28.3 (active) in [3]; 22 (active) in [4]; 2.5 (inactive) in [5]; 3.77 (inactive) in experiment [6]; -0.318 in [7]. The figures for the z-score in experiment [8], in experiment [9] and in experiment [10] were -5.55 (inactive), -1.03 (inactive) and -2.42, respectively. The same compound displayed a composite z-score in experiment [2] of 0.181.
Turning to `COCCOC(=O)N1C(=O)[C@@]2(c3cc(C#CCC(C(=O)OC)C(=O)OC)ccc31)[C@H](c1ccc(O)cc1)N1[C@H](c3ccccc3)[C@H](c3ccccc3)OC(=O)[C@H]1[C@@H]2C(=O)N1CCc2cc(OC)c(OC)cc2C1`, the z-score in [1] is 0.904 (inactive); in experiment [3], 0.442 (inactive); in [4] it was 0.0876 (inactive); in experiment [5] it was 0.328 (inactive); in [6], 0.394 (inactive); in [7], 0.161. Besides, the z-score is 1.94 (inactive) in experiment [8], 0.336 (inactive) in [9] and 1.23 in experiment [10]. In addition, the composite z-score in experiment [2] was -0.149.
Consider `OCCCc1cc[n+](Cc2cc3c(cc2Br)OCO3)cc1`, for which the z-score is 0.855 (inactive) in experiment [1]; -0.103 (inactive) in [3]; 0.0608 (inactive) in experiment [4]; -0.895 (inactive) in [5]; -0.237 (inactive) in experiment [6]; -0.132 in experiment [7]. Moreover, the z-score in experiment [8] was -0.0452 (inactive); in [9], 0.27 (inactive); in [10], -0.112. The compound further returned a composite z-score in [2] of 0.0191.
With `CCOC(=O)C[C@H]1[C@H](OC(=O)c2ccc(-c3ccccc3)cc2)[C@@H](NC(=O)c2ccc(-c3ccccc3)cc2)c2cc(OCCCO)ccc2N1C(=O)c1ccccc1`, the z-score in experiment [1] was -0.825 (inactive); in experiment [3] it was 0.744 (inactive); in [4] it was 0.745 (inactive); in experiment [5] it was -0.392 (inactive); in experiment [6], 0.678 (inactive); in [7] it was -0.0382. In addition, the z-score in [8] is 0.546 (inactive); in [9], -1.29 (inactive); in experiment [10], -0.655. Moreover, the composite z-score in experiment [2] was determined as 0.0437.
Take `C=C(C)C1CN([C@H](CO)c2ccccc2)C(=O)/C1=C\c1ccccc1` (stereo not given in full): the z-score in experiment [1] is 1.01 (inactive); in experiment [3], -0.0012 (inactive); in [4] it was -0.916 (inactive); in [5], -0.683 (inactive); in experiment [6], -1.8 (inactive); in [7], 1.59. The figures for the z-score in [8], in experiment [9] and in experiment [10] were -0.00303 (inactive), 0.0494 (inactive) and -1.27, respectively. Also, in experiment [2], the composite z-score was -0.147.
In the case of `CO[C@H]1O[C@H](CO)[C@@H](OC(=O)CCc2ccccc2)[C@@H]2OC(=O)[C@@H](Cc3ccc4ccccc4c3)C/C=C/C[C@H](Cc3ccc4ccccc4c3)C(=O)O[C@@H]12`, the z-score in experiment [1] was 0.411 (inactive); in experiment [3], 2.85 (inactive); in experiment [4] it was -0.498 (inactive); in experiment [5], -1.88 (inactive); in experiment [6], -1.71 (inactive); in [7] it was 0.795. Also, the z-score in experiment [8] was 1.5 (inactive); in experiment [9], -0.27 (inactive); in experiment [10] it was -0.995. In addition, the composite z-score in experiment [2] was -0.949.
